PubChem BioAssay (NCATS)
Records with an inconclusive call do not appear. Active and inactive are the calls of the source. Unless noted, the call rests on the fitted dose curve; in most records, active means well fitted curve in the direction sought with a large enough effect; inconclusive means small, poorly fitted or top-dose-only effect, or another doubt; inactive means no such curve, though single readings can be large; an effect the other way counts as inactive or inconclusive.

What was measured:
[1] = qHTS Validation Assay to Find Inhibitors of Chronic Active B-Cell Receptor Signaling (AID 485345; active means well fitted curve in the direction sought with a large enough effect in the main read-out, with a control signal flat, not every such curve was filed as active;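 further: 0% = untreated basal cells and 100% = 10 µM MG-132 proteasome inhibitor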)
In short: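 Read-out: ratio of filter-corrected green (IkappaBalpha fusion) to red (native) luciferase signal in doxycycline-induced TMD8 cells after 4 h at 37C. Titration spanned 46 uM–3 nM; Data were normalised to basal cells and 10 uM MG-132 wells.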

[2] = target: Beta-2 adrenergic receptor (Homo sapiens) (UniProt P07550); test: qHTS validation assay of beta-arrestin-biased ligands of beta2-adrenergic receptor (AID 485366); further: 0% is about no effect
In short: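 Tango cells expressing recombinant beta2-AR and beta-arrestin with tTA-driven luciferase, in DMEM with 1% FBS. Compounds were titrated up to 46 microM for 18 hr at 37 degrees C. Luminescence was read 15 min after substrate; curves were fitted and class-assigned.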

[3] = Quantitative high throughput screen for delayed death inhibitors of the malarial parasite plastid, 96 hour incubation (AID 488745); further: nearly all actives have a fitted effect of over 70% in size; further: potency means the concentration at half of the fitted maximal effect
In short: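 Luciferase-expressing P. falciparum in erythrocytes (2% hematocrit, 0.1% parasitemia) incubated with compound for 96 h at 37 C, 5% CO2, in RPMI 1640 with 0.5% Albumax. Growth inhibition read as decreased luminescence.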

[4] = target: Methanococcus maripaludis chaperonin (MmCpn) (UniProt Q6LX38); test: High-Throughput Screening for Modulators of Cytosolic Chaperonin Activity: MmCpn Primary Screen (AID 488978); further: 0% is about no effect
In short: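 HTRF readout (320 nm excitation, 590/665 nm emission) of ADP generated by 50 nM MmCpn hydrolysing 30 uM ATP during 10 min at 37C; compound preincubated 5 min RT.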

[5] = target: D(1A) dopamine receptor (Homo sapiens) (UniProt P21728); test: HTS Assay for Allosteric Agonists of the Human D1 Dopamine Receptor: Primary Screen for Agonists (AID 488981); further: potency means the concentration at half of the fitted maximal effect; on activation: 0% is about no effect
In short: (§1)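 Calcium flux in an inducible, force-coupled HEK293 Trex D1 line (overnight at 30 C): agonist mode is the 180 s kinetic read after compound; potentiator mode is the following 180 s read after dopamine at EC20.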

[6] = Validation screen for small molecules that induce genotoxicity in human embryonic kidney (HEK293T) cells expressing luciferase-tagged ELG1 (AID 493106); further: potency means the concentration at half of the fitted maximal effect
In short: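 HEK293T cells expressing luciferase-tagged ELG1, 2,000 cells/well, exposed to compound 16 hr at 37 °C, 5% CO2. Luciferase read after ONE-Glo, 30 min at room temperature; increased signal indicates genetic stress.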

[7] = target: ATPase family AAA domain-containing protein 5 (Homo sapiens) (UniProt Q96QE3); test: Validation screen for small molecules that inhibit ELG1-dependent DNA repair in human embryonic kidney (HEK293T) cells expressing luciferase-tagged ELG1 (AID 493107);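 further: cells co-treated with the DNA-damaging agent 5-fluorouridine alongside compound; series mostly up to about 46 µM; on the % scale 0 is the no-effect control and ±100 the full control effect; inhibitors lower the ELG1-luciferase luminescence signal; nearly all actives have a fitted effect of over 70% in size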
In short: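 HEK293T cells expressing luciferase-tagged ELG1, 2,000 per well, treated with 5-fluorouridine plus compound for 16 h at 37 C. ONE-Glo luminescence after 30 min at room temperature reports ELG1 reporter level.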

[8] = target: Thyrotropin-releasing hormone receptor (Homo sapiens) (UniProt P34981); test: qHTS for Small Molecule Agonists and Allosteric Enhancers of Human TRH Receptor: Validation Screen for Agonists (AID 493127;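 active means calcium activation more than 3 SD above the typical response in the agonist read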; further: 0% is about no effect); conditions: TRH receptor agonist cell assay; at 2 µM; stronger effect = higher value
In short: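 TRHR cells loaded with fluo-8 calcium dye; FDSS kinetic fluorescence (Ex 480/Em 530) read at 1 s/cycle after 23 nL compound addition. Agonist-mode calcium response recorded before the 10 nM TRH (EC20) addition.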

[9] = Nrf2 qHTS screen for inhibitors: Validation (AID 493153; active means well fitted inhibition curve with a large enough effect in the main read-out, with a control signal flat, not every such curve was filed as active); conditions: Potency: luciferase luminescence; viability change: measured here: cytotoxicity max response
In short: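 A549 cells carrying ARE-firefly luciferase reporter, 5000 cells/well in 5% FBS OPTI-MEM, treated with compound over a concentration series for 18-24 h at 37 C. Luciferase luminescence gave Nrf2 activity; CellTiter-Fluor fluorescence gave viability.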

[10] = qHTS for Inhibitors of Cell Surface uPA Generation: Validation Assay (AID 493164); further: 0% is about no effect
In short: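 RAW 264.7 cells (4000/well) were plated overnight, then exposed for 18 h at 37 C, 5% CO2 to compounds in a 7-point 1:5 titration (2.45 nM–38.3 uM final). Intracellular ATP was read by ATP-Lite luminescence.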

[11] = target: ATP-dependent 6-phosphofructokinase (Trypanosoma brucei brucei) (UniProt O15648); test: qHTS Validation Assay to Find Inhibitors of T. brucei phosphofructokinase (AID 485368)
In short: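 Activity was read as ADP production by luminescence (ADP-Glo) after 45 min at room temperature. The enzyme was 1.25nM PFK in 0.1M TEA pH 8.0 with 0.5 mM F6P, 0.1mM ATP and 5 mM MgCl2. Compounds were titrated up to 57 uM and % activity normalized to no-enzyme and full-enzyme controls.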

[12] = target: Thioredoxin reductase 1, cytoplasmic (Rattus norvegicus) (UniProt O89049); test: qHTS Assay for Substrates of Mammalian Selenoprotein Thioredoxin Reductase 1 (TrxR1) (AID 488772);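 further: NADPH fluorescence in the first read after selenite addition and not the 8 min delta; series mostly up to about 57 µM; 0% is about no effect; a drop in NADPH fluorescence below the no-compound background marks a TrxR1 substrate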
In short: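 Quantitative HTS in Tris-HCl buffer at pH 7.5 with EDTA and Tween-20, using rat TrxR1, 400 uM NADPH and 400 uM selenite (final). A fall in initial NADPH fluorescence relative to background marked substrate behaviour.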

[13] = target: Flap endonuclease 1 (Homo sapiens) (UniProt P39748); test: qHTS Validation Assay for the Inhibitors of Human Flap endonuclease 1 (FEN1) (AID 488816); further: potency means the concentration at half of the fitted maximal effect
In short: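 Readings taken at 0 and 15 min after starting the reaction with 50 nM (final) substrate supplied the signal. Compounds had first sat with 10 nM FEN1 reagent for 15 min at room temperature. Values come from Hill-equation concentration-response fits.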

[14] = target: M-phase phosphoprotein 8 (Homo sapiens) (UniProt Q99549); test: qHTS Validation Assay for Inhibitors for MPP8 Chromodomain Interactions with Methylated Histone Tails (AID 488949); further: nearly all actives have a fitted effect of over 55% in size; further: potency means the concentration at half of the fitted maximal effect
In short: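 Chemiluminescent proximity assay: histidine-tag capture via nickel acceptor beads, biotin peptide via streptavidin donor beads. Protein and peptide each at 50 nM, pH 7.4, with 30 min incubations at room temperature for complex formation, compound exposure and bead binding.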

[15] = target: Chromobox protein homolog 1 (Homo sapiens) (UniProt P83916); test: qHTS Validation Assay for Inhibitors of HP1-beta Chromodomain Interactions with Methylated Histone Tails (AID 488953); further: nearly all actives have a fitted effect of over 50% in size; further: potency means the concentration at half of the fitted maximal effect
In short: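 HP1-beta (50 nM) preformed 30 min with biotinylated H3(1-18)K9me3 peptide (50 nM) in PBS pH 7.4, 0.01% Tween-20. Compounds added for 30 min at room temperature. Complex disruption read by AlphaScreen with streptavidin donor/nickel chelate acceptor beads (10 ug/mL each).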

[16] = target: D(1A) dopamine receptor (Homo sapiens) (UniProt P21728); test: HTS Assay for Allosteric Agonists of the Human D1 Dopamine Receptor: Primary Screen for Potentiators (AID 488982); further: 0% is about no effect
In short: as §1

[17] = target: D(1A) dopamine receptor (Homo sapiens) (UniProt P21728); test: HTS Assay for Allosteric Agonists of the Human D1 Dopamine Receptor: Primary Screen for Antagonists (AID 488983);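 further: calcium flux response to an EC80 dopamine challenge measured with no-wash dye; nearly all actives have a fitted effect of over 65% in size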; further: potency means the concentration at half of the fitted maximal effect
In short: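 Tetracycline-induced HEK293 T-REx D1 line, force-coupled to calcium flux, read with no-wash calcium dye. Compound added after 10 s baseline, read 180 s for agonism, then EC80 dopamine added and read a further 180 s.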

[18] = target: ATP-dependent 6-phosphofructokinase (Trypanosoma brucei brucei) (UniProt O15648); test: qHTS Assay to Find Inhibitors of T. brucei phosphofructokinase: hit validation (AID 492961);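 further: luminescence reports ADP formed as PFK phosphorylates fructose-6-phosphate with ATP; series mostly up to about 51 µM; on the % scale 0 is the no-effect control and ±100 the full control effect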
In short: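 In this biochemical qHTS validation, titrated compounds were tested against 1.25 nM PFK with 0.1 mM ATP and 0.5 mM F6P. Percent activity came from controls lacking or containing enzyme.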

[19] = target: Transient receptor potential cation channel subfamily V member 1 (Homo sapiens) (UniProt Q8NER1); test: HTS Assay for Compounds that Act as Enhancers of the Vanilloid Receptor 1 (AID 488979); further: 0% is about no effect
In short: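 Calcium influx kinetics via Fluo-8 (480/520 nm) in TRPV1-expressing cells, 2000/well cultured overnight at 35.5C. Compound-alone read 3 min (agonist phase), followed by EC20 capsaicin challenge for 2 min (enhancer phase).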

Sequence of Transient receptor potential cation channel subfamily V member 1 (Homo sapiens) (Q8NER1 whole entry, looked up): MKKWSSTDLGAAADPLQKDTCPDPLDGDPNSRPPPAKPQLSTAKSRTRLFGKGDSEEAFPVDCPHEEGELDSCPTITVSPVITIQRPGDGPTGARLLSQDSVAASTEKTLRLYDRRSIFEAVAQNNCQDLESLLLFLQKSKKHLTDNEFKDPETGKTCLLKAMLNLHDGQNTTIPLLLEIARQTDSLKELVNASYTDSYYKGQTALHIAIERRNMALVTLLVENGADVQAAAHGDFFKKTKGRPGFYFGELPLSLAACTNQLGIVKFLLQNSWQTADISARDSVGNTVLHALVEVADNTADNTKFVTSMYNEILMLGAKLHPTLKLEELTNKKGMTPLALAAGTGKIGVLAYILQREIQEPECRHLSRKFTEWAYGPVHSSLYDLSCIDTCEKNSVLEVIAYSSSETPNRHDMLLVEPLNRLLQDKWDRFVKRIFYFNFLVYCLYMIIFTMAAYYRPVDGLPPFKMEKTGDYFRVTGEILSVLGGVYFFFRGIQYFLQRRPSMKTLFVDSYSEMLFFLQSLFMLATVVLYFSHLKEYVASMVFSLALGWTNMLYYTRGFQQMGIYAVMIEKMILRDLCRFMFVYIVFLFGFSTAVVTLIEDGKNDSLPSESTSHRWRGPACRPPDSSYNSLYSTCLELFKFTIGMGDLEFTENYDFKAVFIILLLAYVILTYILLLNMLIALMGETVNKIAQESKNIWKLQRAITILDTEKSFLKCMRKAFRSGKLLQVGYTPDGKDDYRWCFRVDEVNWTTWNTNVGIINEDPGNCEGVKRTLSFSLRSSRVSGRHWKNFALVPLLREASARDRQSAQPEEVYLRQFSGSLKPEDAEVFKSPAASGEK
Sequence of Beta-2 adrenergic receptor (Homo sapiens) (P07550 whole entry, looked up): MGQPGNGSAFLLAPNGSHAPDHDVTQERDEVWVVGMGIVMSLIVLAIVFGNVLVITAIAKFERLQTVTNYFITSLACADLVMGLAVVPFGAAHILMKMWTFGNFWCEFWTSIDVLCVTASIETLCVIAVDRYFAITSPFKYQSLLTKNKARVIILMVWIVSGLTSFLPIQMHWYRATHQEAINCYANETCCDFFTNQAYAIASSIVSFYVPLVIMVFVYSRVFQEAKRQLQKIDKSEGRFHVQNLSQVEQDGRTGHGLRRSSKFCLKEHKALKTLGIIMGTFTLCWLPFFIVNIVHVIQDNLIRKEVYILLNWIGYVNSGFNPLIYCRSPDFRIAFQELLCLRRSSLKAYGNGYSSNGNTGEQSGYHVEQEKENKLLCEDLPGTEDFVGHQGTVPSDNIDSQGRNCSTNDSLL
Sequence of Flap endonuclease 1 (Homo sapiens) (P39748 whole entry, looked up): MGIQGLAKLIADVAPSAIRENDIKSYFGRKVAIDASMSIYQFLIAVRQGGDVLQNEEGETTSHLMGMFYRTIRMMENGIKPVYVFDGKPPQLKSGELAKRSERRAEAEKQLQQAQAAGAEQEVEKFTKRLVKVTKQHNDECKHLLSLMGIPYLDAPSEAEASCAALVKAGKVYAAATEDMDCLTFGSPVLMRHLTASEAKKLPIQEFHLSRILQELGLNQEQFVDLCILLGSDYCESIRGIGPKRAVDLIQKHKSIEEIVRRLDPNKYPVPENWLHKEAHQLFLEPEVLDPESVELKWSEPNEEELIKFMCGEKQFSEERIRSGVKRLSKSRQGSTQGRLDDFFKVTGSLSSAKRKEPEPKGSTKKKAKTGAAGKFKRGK
Sequence of Methanococcus maripaludis chaperonin (MmCpn) (Q6LX38 1-543): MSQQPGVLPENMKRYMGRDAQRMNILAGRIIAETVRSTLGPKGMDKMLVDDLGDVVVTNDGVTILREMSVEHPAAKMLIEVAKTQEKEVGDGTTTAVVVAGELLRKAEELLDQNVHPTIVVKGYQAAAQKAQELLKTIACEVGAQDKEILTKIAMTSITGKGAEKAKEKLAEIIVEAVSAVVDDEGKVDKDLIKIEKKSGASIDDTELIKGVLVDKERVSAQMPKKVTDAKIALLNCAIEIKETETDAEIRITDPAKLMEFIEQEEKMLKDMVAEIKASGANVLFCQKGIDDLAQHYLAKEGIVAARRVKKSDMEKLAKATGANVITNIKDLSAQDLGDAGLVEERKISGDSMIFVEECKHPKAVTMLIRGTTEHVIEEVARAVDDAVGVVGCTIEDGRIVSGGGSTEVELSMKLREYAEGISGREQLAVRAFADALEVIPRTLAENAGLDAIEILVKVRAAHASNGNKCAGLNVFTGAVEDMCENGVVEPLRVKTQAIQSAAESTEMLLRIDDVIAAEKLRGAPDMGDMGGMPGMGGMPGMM
Sequence of Chromobox protein homolog 1 (Homo sapiens) (P83916 whole entry, looked up): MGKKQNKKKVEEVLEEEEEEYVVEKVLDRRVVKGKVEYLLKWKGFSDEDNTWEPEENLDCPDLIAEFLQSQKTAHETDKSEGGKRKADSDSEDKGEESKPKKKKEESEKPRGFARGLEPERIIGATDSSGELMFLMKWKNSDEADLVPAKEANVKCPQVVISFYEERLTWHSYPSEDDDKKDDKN
Sequence of ATPase family AAA domain-containing protein 5 (Homo sapiens) (Q96QE3 whole entry, looked up, the tested form may be a part): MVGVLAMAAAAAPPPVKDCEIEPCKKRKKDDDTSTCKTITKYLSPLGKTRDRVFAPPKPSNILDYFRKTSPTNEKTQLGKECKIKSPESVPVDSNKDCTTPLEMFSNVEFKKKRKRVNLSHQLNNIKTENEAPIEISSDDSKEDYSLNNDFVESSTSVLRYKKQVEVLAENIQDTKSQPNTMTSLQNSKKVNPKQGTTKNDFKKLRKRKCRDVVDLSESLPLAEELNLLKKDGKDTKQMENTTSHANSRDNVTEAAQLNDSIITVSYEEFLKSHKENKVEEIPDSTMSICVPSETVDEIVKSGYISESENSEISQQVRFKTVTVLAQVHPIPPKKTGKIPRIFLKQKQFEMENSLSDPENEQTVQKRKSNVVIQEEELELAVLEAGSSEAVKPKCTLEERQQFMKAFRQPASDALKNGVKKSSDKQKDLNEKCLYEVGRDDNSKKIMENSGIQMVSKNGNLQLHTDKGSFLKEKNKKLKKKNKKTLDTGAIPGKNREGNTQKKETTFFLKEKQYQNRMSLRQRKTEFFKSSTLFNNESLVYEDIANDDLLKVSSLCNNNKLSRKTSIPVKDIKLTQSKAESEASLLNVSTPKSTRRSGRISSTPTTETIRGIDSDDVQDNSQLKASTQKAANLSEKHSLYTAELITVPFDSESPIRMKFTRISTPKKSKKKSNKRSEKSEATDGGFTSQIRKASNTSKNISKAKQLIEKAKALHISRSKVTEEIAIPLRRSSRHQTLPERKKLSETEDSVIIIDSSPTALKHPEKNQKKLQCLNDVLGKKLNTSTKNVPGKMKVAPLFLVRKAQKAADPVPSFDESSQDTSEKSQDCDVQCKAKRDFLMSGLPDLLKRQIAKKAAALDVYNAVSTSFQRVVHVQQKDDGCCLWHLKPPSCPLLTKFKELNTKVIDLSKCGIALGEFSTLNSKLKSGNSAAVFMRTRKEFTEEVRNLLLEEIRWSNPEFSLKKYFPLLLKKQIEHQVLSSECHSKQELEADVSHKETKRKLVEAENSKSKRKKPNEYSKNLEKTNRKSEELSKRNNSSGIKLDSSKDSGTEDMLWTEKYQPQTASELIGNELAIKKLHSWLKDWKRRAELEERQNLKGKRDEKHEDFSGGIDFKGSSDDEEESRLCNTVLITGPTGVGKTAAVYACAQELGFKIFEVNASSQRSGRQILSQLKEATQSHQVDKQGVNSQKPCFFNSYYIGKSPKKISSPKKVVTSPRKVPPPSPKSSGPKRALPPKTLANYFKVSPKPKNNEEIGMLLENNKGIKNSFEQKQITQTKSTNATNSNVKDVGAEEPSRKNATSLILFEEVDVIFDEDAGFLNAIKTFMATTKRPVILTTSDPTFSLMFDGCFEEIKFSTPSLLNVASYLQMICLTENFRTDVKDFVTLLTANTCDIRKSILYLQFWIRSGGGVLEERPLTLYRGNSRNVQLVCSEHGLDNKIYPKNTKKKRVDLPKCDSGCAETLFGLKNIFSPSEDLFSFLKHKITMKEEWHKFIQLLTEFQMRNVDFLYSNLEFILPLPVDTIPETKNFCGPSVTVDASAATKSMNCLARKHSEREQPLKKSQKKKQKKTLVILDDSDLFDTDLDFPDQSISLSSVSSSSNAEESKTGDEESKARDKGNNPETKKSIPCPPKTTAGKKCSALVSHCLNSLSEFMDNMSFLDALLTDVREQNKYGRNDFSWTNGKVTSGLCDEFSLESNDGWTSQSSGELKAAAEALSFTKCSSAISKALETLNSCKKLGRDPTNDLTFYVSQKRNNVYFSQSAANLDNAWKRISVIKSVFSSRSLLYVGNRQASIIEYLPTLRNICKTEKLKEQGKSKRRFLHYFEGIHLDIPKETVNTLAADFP
Sequence of M-phase phosphoprotein 8 (Homo sapiens) (Q99549 whole entry, looked up): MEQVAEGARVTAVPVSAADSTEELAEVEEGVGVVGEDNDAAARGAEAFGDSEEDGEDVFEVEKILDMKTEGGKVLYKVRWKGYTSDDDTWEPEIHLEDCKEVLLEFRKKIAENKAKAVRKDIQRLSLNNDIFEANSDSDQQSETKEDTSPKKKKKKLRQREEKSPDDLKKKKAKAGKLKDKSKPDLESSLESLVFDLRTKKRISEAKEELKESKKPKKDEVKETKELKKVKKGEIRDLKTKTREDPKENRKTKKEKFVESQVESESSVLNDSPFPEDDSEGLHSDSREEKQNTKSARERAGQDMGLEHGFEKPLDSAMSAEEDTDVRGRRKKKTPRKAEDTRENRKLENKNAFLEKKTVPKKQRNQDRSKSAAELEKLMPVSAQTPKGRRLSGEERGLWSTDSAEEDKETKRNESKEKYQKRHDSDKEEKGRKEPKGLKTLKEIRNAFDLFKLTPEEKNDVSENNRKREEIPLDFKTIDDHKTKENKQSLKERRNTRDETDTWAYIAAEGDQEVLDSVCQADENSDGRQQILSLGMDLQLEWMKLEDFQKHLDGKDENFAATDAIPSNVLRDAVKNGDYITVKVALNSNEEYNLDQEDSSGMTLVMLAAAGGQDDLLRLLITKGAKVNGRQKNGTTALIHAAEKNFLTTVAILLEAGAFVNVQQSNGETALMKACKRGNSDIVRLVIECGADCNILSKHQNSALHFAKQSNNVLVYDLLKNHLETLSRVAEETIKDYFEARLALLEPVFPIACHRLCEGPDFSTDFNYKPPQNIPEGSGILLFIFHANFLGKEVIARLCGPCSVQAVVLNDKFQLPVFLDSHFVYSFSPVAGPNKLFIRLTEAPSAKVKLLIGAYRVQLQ

CN(C)CCCN1c2ccccc2CCc2ccccc21
inactive: outcome [1] | outcome [2] | Potency [3] | Potency [4] | Potency [5] | Potency [6] | outcome [7] | activation [8] 2.19% | Potency [9] | outcome [10]
-5.46%: viability change [9]

CN1CCN(C2Cc3ccccc3Sc3ccc(Cl)cc32)CC1 (configuration not stated)
inactive: outcome [2] | Potency [11] | Potency [3] | outcome [12] | Potency [13] | Potency [14] | Potency [4] | outcome [16] | Potency [18] | Potency [6] | activation [8] 0.75% | Potency [9] | outcome [10]
active: Potency [15] 14.1 µM | Potency [17] 199 nM
-10.9%: viability change [9]

CC1=C(CC(=O)O)c2cc(F)ccc2/C1=C\c1ccc(S(C)=O)cc1 (configuration not stated)
inactive: outcome [1] | outcome [2] | Potency [3] | outcome [12] | Potency [13] | Potency [14] | Potency [4] | Potency [5] | outcome [16] | Potency [17] | Potency [18] | Potency [6] | outcome [7] | Potency [9] | outcome [10]
-1.89%: viability change [9]

OCCN1CCN(CCCN2c3ccccc3Sc3ccc(Cl)cc32)CC1
inactive: outcome [2] | Potency [11] | outcome [12] | Potency [13] | Potency [4] | outcome [16] | Potency [18] | Potency [6] | outcome [7] | activation [8] 0.75% | Potency [9] | outcome [10]
active: Potency [3] 5.22 µM | Potency [14] 28.2 µM | Potency [15] 31.6 µM | Potency [17] 794 nM
-4.58%: viability change [9]

CN(C)CC[C@@H](c1ccc(Cl)cc1)c1ccccn1
8.9%: viability change [9]
inactive: outcome [1] | outcome [2] | Potency [3] | outcome [12] | Potency [13] | Potency [14] | Potency [15] | Potency [4] | outcome [19] | Potency [5] | outcome [16] | Potency [17] | Potency [6] | outcome [7] | activation [8] 1.56% | Potency [9] | outcome [10]

CCCn1cnc2c1c(=O)n(CCCCC(C)=O)c(=O)n2C
inactive: outcome [2] | Potency [11] | Potency [3] | outcome [12] | Potency [13] | Potency [14] | Potency [15] | Potency [4] | outcome [19] | Potency [5] | outcome [16] | Potency [17] | Potency [6] | activation [8] 1.25% | Potency [9] | outcome [10]
-13.4%: viability change [9]

NC(N)=NCCC[C@H](N)C(=O)O
inactive: outcome [1] | outcome [2] | Potency [3] | outcome [12] | Potency [14] | Potency [4] | outcome [19] | Potency [5] | outcome [16] | Potency [17] | Potency [6] | outcome [7] | activation [8] -0.438% | Potency [9] | outcome [10]
3.44%: viability change [9]

CC(CN(C)C)CN1c2ccccc2CCc2ccccc21 (configuration not stated)
inactive: outcome [1] | outcome [2] | Potency [11] | outcome [12] | Potency [13] | Potency [14] | Potency [4] | Potency [5] | outcome [16] | Potency [6] | outcome [7] | activation [8] 6.88% | outcome [10]
active: Potency [15] 28.2 µM

O=C1N=C(O)CN1/N=C/c1ccc(-c2ccc([N+](=O)[O-])cc2)o1
-12.1%: viability change [9]
inactive: outcome [1] | outcome [2] | Potency [13] | Potency [14] | Potency [4] | Potency [5] | outcome [16] | Potency [17] | Potency [6] | outcome [7] | Potency [9] | outcome [10]

CCN(CC)CCNC(=O)c1cc(Cl)c(N)cc1OC
-1.22%: viability change [9]
inactive: outcome [1] | outcome [2] | Potency [11] | Potency [3] | outcome [12] | Potency [13] | Potency [14] | Potency [15] | Potency [4] | outcome [19] | Potency [5] | outcome [16] | Potency [6] | outcome [7] | activation [8] 1.31% | Potency [9] | outcome [10]

Nc1cc(=O)[nH]c(N)n1
inactive: outcome [1] | outcome [2] | Potency [3] | outcome [12] | Potency [13] | Potency [14] | Potency [15] | Potency [4] | outcome [19] | Potency [5] | outcome [16] | Potency [17] | Potency [6] | outcome [7] | activation [8] 1.31% | Potency [9] | outcome [10]
1.17%: viability change [9]

CCN(CC)CCCC(C)Nc1c2ccc(Cl)cc2nc2ccc(OC)cc12 (configuration not stated)
active: Potency [3] 0.0117 µM | Potency [13] 15 µM | Potency [5] 11.2 µM | Potency [6] 2.59 µM
inactive: outcome [2] | Potency [11] | outcome [12] | Potency [4] | outcome [16] | activation [8] -2.88% | outcome [10]

CC(C)C(=O)c1c(C(C)C)nn2ccccc12
inactive: outcome [1] | outcome [2] | Potency [11] | Potency [3] | outcome [12] | Potency [13] | Potency [14] | Potency [15] | Potency [4] | outcome [19] | Potency [5] | outcome [16] | Potency [17] | Potency [6] | outcome [7] | activation [8] -4.94% | outcome [10]
